TRPML1 ag = agonists of human TRPML1 channel | Q9GZU1 | TRPML1-expressing cells, Ca2+ dye fluorescence, FDSS | activation, % (no concentration beside the values) | hit rate 0.12% among 410,000 | AID 624414; in the data active means activation above about 50%; inconclusive means mostly about 30% to 49%
Target sequence (Q9GZU1 whole entry, looked up): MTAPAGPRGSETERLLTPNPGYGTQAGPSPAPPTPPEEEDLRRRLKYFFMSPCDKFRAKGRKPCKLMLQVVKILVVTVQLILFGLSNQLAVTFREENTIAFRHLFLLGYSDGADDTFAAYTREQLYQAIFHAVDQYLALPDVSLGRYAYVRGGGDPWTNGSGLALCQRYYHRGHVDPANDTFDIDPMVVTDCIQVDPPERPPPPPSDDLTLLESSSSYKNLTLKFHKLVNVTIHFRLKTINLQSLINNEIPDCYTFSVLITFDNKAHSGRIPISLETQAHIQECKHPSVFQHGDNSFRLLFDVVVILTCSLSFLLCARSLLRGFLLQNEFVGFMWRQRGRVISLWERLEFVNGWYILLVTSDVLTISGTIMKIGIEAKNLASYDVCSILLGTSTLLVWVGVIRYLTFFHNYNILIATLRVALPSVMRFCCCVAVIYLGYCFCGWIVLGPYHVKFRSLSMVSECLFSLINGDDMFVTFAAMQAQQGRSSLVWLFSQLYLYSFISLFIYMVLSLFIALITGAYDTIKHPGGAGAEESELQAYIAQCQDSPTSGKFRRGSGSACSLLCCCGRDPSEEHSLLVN
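Agonist activity was taken from a 110 s kinetic Ca2+ dye read on the FDSS after pinning compounds onto TRPML1-DL cells. The cells were seeded at 1,500/well with Tet inducer, incubated about 16 h, then dye-loaded at room temperature.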
KCNH2 WT inh = blocks the wildtype human KCNH2 potassium channel; Q12809; U2OS, BacMam KCNH2, thallium flux FluxOr; active compounds read low; activity change, % at 1.84 µM; hit rate 0.37% among 340,000;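 active means maximum activity change below -70%; inconclusive means maximum activity change between -70% and -50%; inactive means maximum activity change above -50%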
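U2OS cells transduced with wild-type KCNH2 virus are loaded with FluxOr dye for 45 min, and thallium flux is measured in kinetic reads before and after stimulation buffer. Rate constants are normalized to DMSO controls.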
TRHR ag = agonists of human TRH receptor; P34981; activation, % at 2 µM; hit rate 0.18% among 360,000; TRHR cells, calcium flux fluo-8, FDSS agonist mode; in the data active means activation above about 30%
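TRHR-expressing cells, plated overnight in medium with 10% serum, were loaded with fluo-8 calcium dye at room temperature. After a 10 s baseline, library compound was pin-added and calcium release was recorded kinetically (ex 480/em 530) as agonist response.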
TRHR enhancer = TRH receptor (human) allosteric enhancement | P34981 | TRHR cells, fluo-8 calcium fluorescence, EC20 TRH enhancement | enhancement, % at 2 µM | hit rate 0.66% among 360,000; in the data active means enhancement above about 30%
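Enhancer read-out: after compound pinning and an initial kinetic agonist-mode read, an EC20 of TRH (10 nM final) was injected and fluo-8 calcium signal (Ex 480/Em 530) followed at 1 s/cycle for 100 cycles in TRHR-expressing cells.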
KCNH2 3.1 inh = KCNH2 3.1 (human) potassium channel inhibition; U2OS KCNH2 3.1, thallium flux FluxOr; active compounds read low; activity change, % (tested at about 1.8 µM); hit rate 0.95% among 340,000;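 active means maximum activity change below -70%; inconclusive means maximum activity change from -70% to -50%; inactive means maximum activity change above -50%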;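 further: thallium influx rate constant from kinetic fluorescence after stimulation buffer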
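U2OS cells transduced with KCNH2 3.1 mutant virus (1.77 x 10^8 /mL, 4 h), plated overnight at 37 C, loaded 45 min with FluxOr dye plus Red40 quencher. Thallium flux rate constant from kinetic reads after stimulation buffer, normalised to controls.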
TRPML1 blocker = blocks the human TRPML1 channel; Q9GZU1; TRPML1-inducible cells, Ca2+ dye fluorescence, FDSS; active compounds read low; inhibition of EC80 agonist-evoked calcium signal; activity change, negative = inhibition, % (concentration not given with the values); hit rate 0.02% among 390,000; in the data active means activity change below about -50%; inconclusive means between about -30% and that limit;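 further: stimulus is agonist 54-4 at its EC80 concentration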
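Calcium fluorescence in TRPML1-DL cells induced overnight with Tet: a 110 s read after compound pin addition, then a 110 s antagonist read after challenge with 54-4 at 4 uM final (EC80).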
Numbers stand for hits; i = inactive; ? = inconclusive; nt = no result shown. Sampled rows, rich in hits. Any-hit rate of the full collection: about 1.7%.

SMILES | TRPML1 ag | KCNH2 WT inh | TRHR ag | TRHR enhancer | KCNH2 3.1 inh | TRPML1 blocker
O=C1C2CCCCC2C(=O)N1c1ccc(S(=O)(=O)Nc2ncccn2)cc1 (centres undefined) | i | i | i | i | i | i
CC(/C=C/c1ccco1)=N\NC(=O)CNc1cccc(C)c1 | i | i | i | i | -80 | i
Nc1nc(N2CCN(C(=O)c3ccco3)CC2)nc2ccc(Br)cc12 | i | nt | i | i | -89 | i
CCn1c2c(c(=N)c3c1CCC3)CCC2 | i | i | i | i | -88 | i
O=C(NCc1cccc(F)c1)c1cccc2c1C(=O)c1ccc(N3CCCC3)cc1S2(=O)=O | ? | i | nt | nt | i | i
COc1ccc(C2Nc3ccccc3C(=O)N2Cc2ccco2)cc1COc1ccc([N+](=O)[O-])cc1 (centres undefined) | i | i | i | i | -80 | i
COc1ccc(CN2[C@@H](CC(=O)O)c3ccc(/C=C/C(=O)O)cc3S2(=O)=O)cc1 | i | nt | nt | nt | nt | nt
Cc1ccc(OCc2nc(-c3ccc(Cl)cc3)n[nH]2)cc1 | i | -73.7 | i | i | i | i
O=C(CCNC(=O)c1ccccc1Cl)Nc1ccc(S(=O)(=O)N2CCOCC2)cc1 | i | i | nt | nt | i | i
CCCC(C)(C)C(=O)N1CCC1(C)C(=O)NS(=O)(=O)c1ccccc1Cl (centres undefined) | i | nt | nt | nt | nt | nt
CN(C)CCN(C)C1CN(Cc2ccccc2)S(=O)(=O)C1 (centres undefined) | i | nt | nt | nt | nt | nt
CCOc1ccc(N2CC(O)(c3cccs3)[N+]3=C2CCCC3)cc1 (centres undefined) | i | ? | i | i | -102.2 | i
O=C(Nc1ccccc1Cl)c1ccccc1Oc1ccc(C(F)(F)F)cc1[N+](=O)[O-] | 55 | i | i | i | i | i
O=C(c1cnn2c(C(F)F)cc(C3CC3)nc12)N1CCc2ccccc2C1 | i | i | i | i | i | i
COCCN(CC(=O)Nc1cccc(C)c1C)C(=O)c1ccc2ccccc2n1 | i | i | i | 32 | i | i
CCSc1cc(N2CCCC2)nc(-c2cccc(C)c2)n1 | i | i | i | 31 | i | i
Cc1ccc(N/C(N)=N/c2nc(C)cc(N3CCCCC3)n2)c(C)c1 | i | i | i | i | -97 | i
COc1cccc(NC(=O)CN(C)C(=O)C(C)Sc2ccccc2)c1 (centres undefined) | i | i | i | i | i | i
CCOC(=O)N1CCN(C(=O)c2cc3cc(Br)ccc3oc2=O)CC1 | i | i | i | 41 | i | i
CSc1nnc(N2C(=O)C(O)=C(C(=O)c3ccco3)C2c2cccc(Cl)c2)s1 (centres undefined) | i | i | i | i | i | i
S=C(NCc1ccc(Cl)cc1)NC1CCN(Cc2ccccc2)CC1 | i | i | i | i | -76 | i
Cc1ccc2nc(SCC(=O)N(C)C3CCS(=O)(=O)C3)[nH]c2c1 (centres undefined) | i | i | i | i | -198 | i
OC[C@@H]1CN(Cc2ccncc2)C[C@H](n2cnc3c(NCc4ccncc4)ncnc32)O1 | i | nt | nt | nt | nt | nt
COc1ccccc1NC(=S)N1CC(C)OC(C)C1 (centres undefined) | i | nt | i | i | i | i
O=C(O)c1cccc(-c2ccc(/C=N/Nc3ccc([N+](=O)[O-])cc3)o2)c1 | ? | i | 70 | i | i | i
SMILES | TRPML1 ag | KCNH2 WT inh | TRHR ag | TRHR enhancer | KCNH2 3.1 inh | TRPML1 blocker
CCCCNC(=O)C1(C)CCCCN1Cc1ccc(OCc2ccccc2)cc1 (centres undefined) | i | nt | nt | nt | nt | nt
CC(c1ccon1)N(C)C(=O)c1cccc(OC2CCN(S(C)(=O)=O)CC2)c1 (centres undefined) | i | i | nt | nt | i | i
CN1C[C@@H]2C(c3ccc(Cl)nc3)C3(c4ccc(C#N)cc4)CC2(C3)[C@H]1c1ccccc1 (some centres undefined) | i | i | i | i | -77 | i
COc1ccc(C(=O)Oc2cc(C(=S)N3CCOCC3)ccc2OC)cc1 | i | -140.4 | i | i | -160.6 | i
COc1c(OC(C)=O)ccc(/C=C/c2ccc3ccccc3n2)c1[N+](=O)[O-] | i | i | i | i | -77 | i
C/C(=N\NC(=O)c1n[nH]c2c1CCC2)c1cccs1 | i | i | i | i | -118 | i
COC(=O)/C=C(\C)NC(=O)c1cccs1 | i | i | i | i | i | i

High-throughput results: PubChem BioAssay, National Center for Advancing Translational Sciences (NCATS)
